We go through seven compounds from PubChem BioAssay (NCI).

Some test systems named below: DU-145 prostate; K-562 leukemia; MALME-3M melanoma; MDA-MB-231 breast; RXF 393 renal; SF-268 CNS; SF-295 CNS; SF-539 CNS; UACC-257 melanoma; M14 melanoma; HCT-15 colon; HT29 colon; SNB-75 CNS; SNB-19 CNS; U251 CNS; PC-3 prostate; SK-MEL-5 melanoma; UACC-62 melanoma; LOX IMVI melanoma; SK-MEL-28 melanoma.
Test in all cases: NCI-60 one-dose screen, 48 h (100 = growth as untreated, 0 = no growth, -100 = all killed)
Common to all, as to conditions: 10 µM unless noted

The panel holds about 83,000 compounds, 20% with a hit somewhere; the sample as a whole holds those more often.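 48-hour exposure, single concentration, 96-well plates; percent growth endpoint where 0 means no net growth. Active: below 10.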 Values without a mark were called inactive. The source made the active and inactive calls.

For the compound `NNc1ncnc2sc3c(c12)CCN(Cc1ccccc1)C3`, the growth in the test with DU-145 prostate was 61.7%; in the test on K-562 leukemia, 19%; in the test on MALME-3M melanoma, 70.4%; in the test on MDA-MB-231 breast, 40.8%; with RXF 393 renal, 69.3%; with SF-268 CNS, 43.8%. Moreover, the growth is 45.2% with SF-295 CNS; 52.8% with SF-539 CNS; 47% with UACC-257 melanoma; 62.9% in the test on M14 melanoma; 32.9% with HCT-15 colon; 20.7% with HT29 colon. Also, the growth with SNB-75 CNS is 80.7%; in the test on SNB-19 CNS, 69.4%; in the test with U251 CNS it was 51.4%; in the test with PC-3 prostate, 59.5%; in the test with SK-MEL-5 melanoma, 48%; in the test on UACC-62 melanoma, 53.1%. For the same compound, the growth in the test on LOX IMVI melanoma is 39.7%; in the test on SK-MEL-28 melanoma it was 73%.
With `Clc1ccc(-c2nc3c4c(-c5ccccc5)c(-c5ccccc5)n(Cc5ccccc5)c4ncn3n2)cc1`, the growth is 22.7% in the test with DU-145 prostate; 4.9% (active) with K-562 leukemia; 4.59% (active) in the test with MALME-3M melanoma; 0.484% (active) in the test on MDA-MB-231 breast; -11.3% (active) with RXF 393 renal; 20.4% in the test on SF-268 CNS. The growth with SF-295 CNS was -14.1% (active); in the test with SF-539 CNS, 7.91% (active); in the test on UACC-257 melanoma it was 3.18% (active); in the test with M14 melanoma, 15.4%; in the test with HCT-15 colon it was 13.6%; with HT29 colon it was -2% (active). Also, the growth is -23.1% (active) in the test on SNB-75 CNS; 8.49% (active) in the test on SNB-19 CNS; 15.1% in the test with U251 CNS; -1.48% (active) in the test on PC-3 prostate; -94.6% (active) with SK-MEL-5 melanoma; 11.7% in the test with UACC-62 melanoma. The growth in the test on LOX IMVI melanoma is 11.9%; in the test with SK-MEL-28 melanoma, 36.2%.
In the case of `CC(=O)c1ccc2c(N)c(C(=O)Nc3ccc(C(F)(F)F)cc3)sc2n1`, the growth in the test with DU-145 prostate is 82.2%; with K-562 leukemia it was 20%; in the test with MALME-3M melanoma it was 26.4%; in the test with MDA-MB-231 breast it was 68.3%; with RXF 393 renal it was 85.8%; in the test with SF-268 CNS, 85.2%. Moreover, the growth in the test on SF-295 CNS was 38.1%; in the test on SF-539 CNS it was 71.1%; in the test with UACC-257 melanoma it was 59.5%; in the test with M14 melanoma, 58.3%; in the test with HCT-15 colon, 40.7%; in the test on HT29 colon, 82.2%. Also, the growth was 84.7% in the test on SNB-75 CNS; 67.9% in the test on SNB-19 CNS; 72.6% with U251 CNS; 70.2% with PC-3 prostate; -5% (active) in the test with SK-MEL-5 melanoma; 59.7% in the test on UACC-62 melanoma. Moreover, the figures for the growth in the test with LOX IMVI melanoma and in the test with SK-MEL-28 melanoma were 37.8% and 87.2%, respectively.
On to `COc1ccc(N=Nc2c(N)nn3c(-c4ccc(OC)c(OC)c4)ccnc23)cc1`, for which the growth in the test on DU-145 prostate is 79.2%; in the test with K-562 leukemia, 80.2%; in the test on MALME-3M melanoma it was 78.4%; in the test with MDA-MB-231 breast it was 81.1%; in the test with RXF 393 renal it was 65.2%; with SF-268 CNS, 87.2%. The growth with SF-295 CNS was 65.6%; with SF-539 CNS, 20.6%; in the test with UACC-257 melanoma, 99.3%; in the test on M14 melanoma it was 62.5%; with HCT-15 colon it was 91.7%; with HT29 colon, 68.5%. The growth with SNB-75 CNS is 82.3%; in the test with SNB-19 CNS, 74.1%; in the test on U251 CNS, 69.3%; in the test with PC-3 prostate, 87.5%; in the test on SK-MEL-5 melanoma it was 77.4%; in the test with UACC-62 melanoma, 64.3%. The figures for the growth with LOX IMVI melanoma and with SK-MEL-28 melanoma were 86.1% and 86.4%, respectively.
With `C/C(=N/O)c1ccc(NC(=O)CSc2nnc(-c3ccc(-c4nc5ccc(Cl)cc5[nH]4)cc3)o2)cc1`, the growth in the test on DU-145 prostate was -13.6% (active); in the test on K-562 leukemia, 14.9%; in the test on MALME-3M melanoma, -80.8% (active); in the test on MDA-MB-231 breast it was -96.5% (active); in the test on RXF 393 renal, -71.5% (active); in the test on SF-268 CNS, 17.6%. Further, the growth was -16.4% (active) in the test on SF-295 CNS; -100% (active) in the test on SF-539 CNS; -36.9% (active) in the test on UACC-257 melanoma; -62.7% (active) in the test with M14 melanoma; 78.1% in the test on HCT-15 colon; 31.4% in the test on HT29 colon. In addition, the growth was -27.5% (active) in the test with SNB-75 CNS; -86.7% (active) in the test on SNB-19 CNS; -95.8% (active) in the test with U251 CNS; -22.4% (active) in the test on PC-3 prostate; -60.4% (active) with SK-MEL-5 melanoma; -86.6% (active) in the test with UACC-62 melanoma. In addition, the growth with LOX IMVI melanoma and with SK-MEL-28 melanoma was -100% (active) each time.
`Cn1cc(-c2cc(N)n3nc(-c4c[nH]c5ccccc45)cc3n2)c2cc(Br)ccc21`: the growth with DU-145 prostate was -70% (active); with K-562 leukemia, 7.7% (active); with MALME-3M melanoma, -76.9% (active); in the test on MDA-MB-231 breast, -89.3% (active); in the test on RXF 393 renal, -80.6% (active); in the test on SF-268 CNS it was -39.8% (active). Also, the growth was -93.6% (active) with SF-295 CNS; -93.7% (active) with SF-539 CNS; -79.8% (active) in the test with UACC-257 melanoma; -65.7% (active) in the test on M14 melanoma; -76.6% (active) in the test with HCT-15 colon; -52% (active) in the test on HT29 colon. Moreover, the growth in the test with SNB-75 CNS is -47.7% (active); with SNB-19 CNS, -85.9% (active); in the test with U251 CNS, -95.2% (active); in the test on PC-3 prostate it was -42.7% (active); with SK-MEL-5 melanoma it was -94.5% (active); in the test on UACC-62 melanoma it was -69.4% (active). In addition, the growth is -79.3% (active) with LOX IMVI melanoma and -59.1% (active) in the test with SK-MEL-28 melanoma.
`C[C@H](NC(=O)c1ccc2c(-c3ccc(C(F)(F)F)cc3)cccc2c1)c1ccccn1`: the growth in the test with DU-145 prostate is 56.4%; with K-562 leukemia, 20.6%; with MALME-3M melanoma, 67%; in the test with MDA-MB-231 breast, 59.9%; in the test on RXF 393 renal, 13%; with SF-268 CNS, 58.9%. Besides, the growth in the test with SF-295 CNS was 32.5%; with SF-539 CNS, 62.3%; in the test on UACC-257 melanoma, 64.3%; in the test on M14 melanoma, 40.7%; with HCT-15 colon, 20.4%; in the test on HT29 colon, 26.6%. For the same compound, the growth in the test with SNB-75 CNS was 87.3%; in the test on SNB-19 CNS, 42%; with U251 CNS, 42.3%; with PC-3 prostate it was 34.2%; with SK-MEL-5 melanoma it was 34.7%; in the test with UACC-62 melanoma it was 60.3%. The growth is 43.7% in the test with LOX IMVI melanoma and 74.6% in the test with SK-MEL-28 melanoma.
